From PubChem
Hits are enriched below; roughly 4.3% of the tested compounds scored in any of these assays.
SMARCA2 activ: SMARCA2 function activation, primary screen | MG213 cells, MMTV-luciferase reporter, dexamethasone, overnight | activation, % at 9.1 µM | 370,000 tested, 1% active; in the data active means activation above about 7.8%;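 further: 0% = vehicle wells and 100% = reference activator wells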
esBAF inh: inhibitors of esBAF chromatin remodeling in mouse ES cells; Bmi1-luciferase knock-in reporter, 24 h; 100% = twice the neutral-well signal; reporter increase, % at 12.5 µM; 350,000 tested, 2% active; AID 602393; in the data active means activation above about 40%; inconclusive means no clear call, values can overlap the other calls;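 further: 0% = median of the plate's neutral control wells and 100% = double that signal; a rise in the Bmi1 reporter signal indicates esBAF inhibition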
Wnt act: Wnt/beta-catenin pathway activation; Wnt/beta-catenin reporter cell assay, activator, plate reader; activation, % at 9.35 µM; 300,000 tested, 1.2% active; AID 743398; in the data active means activation above about 30%, passing the limit was not always enough; inconclusive means no clear call, values can overlap the other calls;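 further: 0% = neutral control wells and 100% = positive control wells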
MITF act: MITF TRPM1 promoter activation in melanoma cells | SK-MEL-5 TRPM1-promoter luciferase, 24 h; % of positive control, neutral wells = 0 | activation, % at 12.5 µM | 300,000 tested, 0.75% active;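 active means mean activation of at least 80% with every replicate also reaching 80%; inconclusive means mean reaches 80% but some replicate falls short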;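 further: 0% = neutral control wells and 100% = parthenolide positive control wells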
FGF22 binding: binders of recombinant human FGF22 by thermal shift. activity (Tm shift, normalised), % at 9.99 µM. SYPRO orange fluorescence; percent of sucrose octasulfate shift, DMSO zero. 340,000 tested, 1.5% active. AID 651658;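 active means mean Tm shift, scaled 0 neutral to 100 positive control, at about 1.3% or above, every replicate too, limit read from the data; inconclusive means no clear call, values can overlap the other calls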
Target sequence (Q9HCT0 whole entry, looked up): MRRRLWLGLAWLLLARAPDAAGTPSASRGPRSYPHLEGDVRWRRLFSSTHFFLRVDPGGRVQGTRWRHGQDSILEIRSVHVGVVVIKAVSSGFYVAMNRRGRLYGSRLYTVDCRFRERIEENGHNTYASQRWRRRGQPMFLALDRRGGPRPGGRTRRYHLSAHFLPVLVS
AF4-AF9 inh: inhibitors of human MLL-AF4/AF9 interaction. 350,000 tested, 0.47% active. inhibition, % at 10 µM. AlphaScreen, biotin-AF4 peptide binding to FLAG-AF9. AID 651704;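 active means every replicate reaching a set inhibition limit, whatever the replicate mean, cut at about 25% in these data; inconclusive means mean inhibition reaches that limit but some replicates miss it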;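 further: 0% = plate neutral control median and 100% = total signal loss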
Target sequence (P42568 whole entry, looked up): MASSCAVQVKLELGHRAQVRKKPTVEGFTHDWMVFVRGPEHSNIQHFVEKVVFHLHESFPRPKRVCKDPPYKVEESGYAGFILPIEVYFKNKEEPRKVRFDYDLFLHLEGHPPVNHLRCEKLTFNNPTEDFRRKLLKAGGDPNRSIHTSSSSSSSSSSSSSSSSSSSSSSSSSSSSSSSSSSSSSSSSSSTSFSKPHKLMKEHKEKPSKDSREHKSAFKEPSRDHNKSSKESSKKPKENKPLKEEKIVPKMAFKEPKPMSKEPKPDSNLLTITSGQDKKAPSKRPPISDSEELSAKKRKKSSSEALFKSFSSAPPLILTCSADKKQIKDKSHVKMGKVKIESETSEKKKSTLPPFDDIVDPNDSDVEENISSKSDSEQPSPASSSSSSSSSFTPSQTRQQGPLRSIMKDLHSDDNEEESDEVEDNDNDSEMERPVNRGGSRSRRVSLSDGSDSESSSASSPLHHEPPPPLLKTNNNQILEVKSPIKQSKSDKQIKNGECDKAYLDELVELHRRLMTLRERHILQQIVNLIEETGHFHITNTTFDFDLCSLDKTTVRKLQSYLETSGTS
* marks the source's active call; other numbers are inactive results; ? = inconclusive; · = no result given.

SMILES | SMARCA2 activ | esBAF inh | Wnt act | MITF act | FGF22 binding | AF4-AF9 inh
O=C(N/N=C/c1cc([N+](=O)[O-])ccc1N1CCCCCC1)c1ccccn1 | 3.5 | · | 12.2 | 27.6 | -0.3 | 11.7
CC(C)NC(=O)N(C)C[C@@H]1Oc2ccc(NS(=O)(=O)c3cn(C)cn3)cc2CC(=O)N([C@@H](C)CO)C[C@H]1C | · | 1.6 | · | · | -0.1 | -3.6
C[C@@H]1CCCCO[C@@H](CN(C)Cc2ccc(C(F)(F)F)cc2)[C@@H](C)CN([C@@H](C)CO)C(=O)c2cc(NC(=O)Nc3ccc(F)cc3)ccc2O1 | · | -6.1 | · | · | -0.3 | 1.1
CCCCN1CCc2c([nH]c3ccc(C)cc23)C1=O | 7.5 | ? | 36.6* | 67.1 | · | ·
CCOc1nc(C)ccc1-c1noc(-c2ccccn2)n1 | 4.3 | 11.0 | · | 42.3 | · | ·
COc1ccc(C)cc1NC(=O)c1nnn(CCc2ccccc2)c1N | 4.2 | 8.8 | -2.8 | 7.0 | -0.1 | -0.9
Cc1ccc(-c2ccc3c(c2)O[C@H](CN(C)C(=O)Nc2ccccc2)[C@H](C)CN([C@@H](C)CO)S3(=O)=O)cc1 | · | 6.5 | · | · | 0.6 | 0.9
CC(C)Cc1nc2c(nnn2Cc2ccccc2F)c(=O)[nH]1 | -0.3 | 4.1 | 0.6 | -0.5 | 0.7 | 37.7*
O=C(Nc1nc2ccccc2s1)c1ccc2sc([C@H]3C[C@H](O)[C@@H](CO)O3)nc2c1 | 4.2 | 55.0* | 4.5 | · | 1.2 | 0.4
COC(=O)c1c(-c2ccc(C)cc2)csc1NC(=O)c1c(-c2ccccc2)noc1C | -1.2 | · | -13.6 | · | 0.4 | -1.0
COc1cccc(S(=O)(=O)N2C[C@@H](O)COC[C@@H]3O[C@H](CC(=O)N4CCOCC4)CC[C@H]32)c1 | · | -6.6 | · | · | -0.3 | -1.8
C/C(=N\NC(=O)CCc1c[nH]c2ccccc12)c1ccc([N+](=O)[O-])cc1 | -1.8 | · | 1.5 | -1.5 | 43.7* | 1.5
O=C(CCn1cccn1)N1CCCC(N2CCN(c3cccc(C(F)(F)F)c3)CC2)C1 (stereo not drawn) | 0.4 | -7.9 | 31.7* | -12.7 | 0.2 | 1.9
c1ccc2c3c([nH]c2c1)CCNC3 | 0.9 | 2.1 | -0.5 | -11.8 | 0.0 | 25.3*
Cc1c(C(=O)NCc2ccccn2)oc2ccc(S(=O)(=O)N3CCC4(CC3)OCCO4)cc12 | -3.9 | · | -4.9 | 0.7 | 43.0* | -0.3
O=S(=O)(Nc1ccccc1O)c1cccc2cccnc12 | 0.4 | · | -1.5 | -3.9 | 0.0 | 1.2
Cc1cc2ccccn2c1C(=O)c1ccc(Cl)cc1 | 3.1 | 4.7 | · | 22.5 | · | ·
Cc1csc(=N)n1-c1ccc(Cl)cc1 | 4.8 | 63.5* | -1.1 | 96.8* | 0.3 | -8.0
NC(=O)C1CCN(c2nc(-c3cccc(N)c3)cs2)CC1 | 3.4 | 80.7* | 8.6 | 52.3 | · | ·
c1ccc(N=NC2=NN(c3ccccc3)CS2)cc1 | 0.8 | · | 53.6* | · | 0.0 | 3.2
CCOC(=O)c1nn(-c2ccc(C)cc2)cc1C(=O)c1ccccc1 | 3.5 | 78.5* | · | · | · | ·
N#Cc1ccccc1N1CCN(C(=O)C2CCN(c3ncnc4c3sc3cccc(F)c34)CC2)CC1 | -7.5 | · | · | · | · | ·
CC(C)(C)c1ccc(/C=C/C(=O)N2CCCCC2)cc1 | 3.1 | 47.3* | 33.2* | 101.2* | -0.1 | 4.7
C=CCN1C=C(C(=O)OCC)C(=O)CC1 | -2.6 | · | -0.7 | · | 40.5 | 0.3
CN1CCN(/N=C/c2c3ccccc3c(Cl)c3ccccc23)CC1 | 0.4 | · | -2.8 | 14.2 | -0.3 | 25.3*
SMILES | SMARCA2 activ | esBAF inh | Wnt act | MITF act | FGF22 binding | AF4-AF9 inh
Cc1ccc(C(=O)n2ccc3ccc(-c4ccc5ccn(Cc6ccc(C#N)cc6)c5c4)cc32)cc1 | -1.4 | · | · | · | · | ·
C[C@@H]1CN([C@H](C)CO)C(=O)c2cccc(NC(=O)c3ccncc3)c2O[C@H]1CN(C)C(=O)NC1CCCCC1 | · | 0.0 | · | · | 0.0 | -1.7
C=CCN1C2CCCC1CC(NC(=S)Nc1ccc(Cl)cc1)C2 (stereo not drawn) | -1.3 | · | 38.9* | 14.6 | 0.7 | 7.0
O=C(C[C@@H]1CC[C@H]2[C@@H](COC[C@H](O)CN2Cc2cccc(F)c2)O1)NCc1cccc(F)c1 | · | 2.2 | · | · | 0.7 | -5.4
CC(=O)Nc1ccc(NC(=O)c2ccco2)cc1 | 5.9 | 12.0 | · | 30.0 | · | ·
Cc1ccc(NC(=O)c2cc3c(s2)CCCC3)cc1 | -1.0 | ? | 60.6* | 147.7* | 0.1 | -11.7
Cc1occc1C(=O)N/N=C/C=C/c1ccccc1 | 7.9* | · | 3.2 | ? | 43.1* | 4.3
CCN1C(=O)C(CC(=O)Nc2ccc(F)cc2)N(CCc2ccc(OC)cc2)C1=S (stereo not drawn) | -3.1 | 1.5 | -1.2 | -7.1 | 44.0* | -0.5
c1ccc(-c2csc(Nc3cccnc3)n2)cc1 | 3.6 | · | 29.5 | 47.6 | 0.1 | -6.9
Clc1ccccc1CN1CCN(/N=C/C=C\c2ccco2)CC1 | 2.2 | · | 4.1 | 24.6 | 0.3 | 8.8
Cc1cccc(NC(=O)c2ccco2)c1C | 1.5 | 0.4 | 1.8 | · | 0.1 | 1.3
CCOC(=O)C(=O)/C(C#N)=C/Nc1ccccc1 | 1.2 | -2.4 | -5.7 | -4.2 | · | ·
C[C@H]1CN([C@@H](C)CO)C(=O)Cc2cc(NS(=O)(=O)c3cn(C)cn3)ccc2O[C@H]1CN(C)C(=O)Nc1cccc2ccccc12 | · | 4.3 | · | · | -0.2 | -14.6
CCc1nnc(N/N=C/c2ccc(O)c(OC)c2)n1N | 1.1 | -6.7 | -0.9 | · | -0.3 | 4.5
COc1ccc(CN(C)C[C@@H]2OCCCC[C@@H](C)Oc3ccc(NC(=O)CCC(F)(F)F)cc3C(=O)N([C@H](C)CO)C[C@@H]2C)cc1 | · | -0.3 | · | · | -0.4 | -4.5
COc1ccc(/C=N/NC(=O)c2cccc(NC(=O)c3ccccc3Cl)c2)cc1OC | 2.8 | · | -0.6 | 2.7 | 43.5* | 1.0
CC(C)(C)c1ccc(NC(=O)Nc2ccc(F)cc2)cc1 | -0.7 | · | -3.0 | 64.7 | 43.0* | 0.1
COc1ccc(S(=O)(=O)N(C)C[C@@H]2OCCCC[C@@H](C)Oc3ccc(NS(=O)(=O)c4cccs4)cc3C(=O)N([C@@H](C)CO)C[C@@H]2C)cc1 | · | 1.5 | · | · | -0.5 | 3.9
COc1ccc(NC(=O)N(C)C[C@H]2Oc3ncc(C#CCN(C)C)cc3C(=O)N([C@@H](C)CO)C[C@@H]2C)cc1 | · | -3.0 | · | · | 0.1 | -1.5
CCOc1ccc(CCNC(=O)CCOc2cc(C)ccc2C)cc1OCC | -1.6 | -2.6 | -0.8 | 6.2 | 1.9* | -5.8
CCCCCc1ccc(-c2cn(Cc3ccc(C(=O)c4ccccc4)cc3)nn2)cc1 | -0.3 | 53.0* | 3.0 | -8.5 | 0.1 | -1.9
COc1cc(/C=N/N2CCOCC2)ccc1OCc1ccc(Cl)cc1 | 0.7 | · | 10.8 | 95.9* | 0.1 | -2.0
O=C(Nc1ccncc1)c1ccc(-c2ccccc2)cc1 | -6.0 | · | 4.1 | 42.2 | 44.8* | 0.2
[O-]/[N+](=C\c1ccccc1)c1ccc(Br)cc1 | 3.0 | 74.6* | 32.2* | 63.2 | 0.6 | 0.7
COc1ccc(CN(C)C[C@H]2OCCCC[C@H](C)Oc3ccc(NC(=O)c4ccccc4)cc3C(=O)N([C@H](C)CO)C[C@@H]2C)cc1 | · | -0.4 | · | · | · | 3.2
